The panel holds about 83,000 compounds, 20% with a hit somewhere; the sample as a whole holds those more often.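 How to read the values: 0–100, growth inhibition (40 = 60% inhibited); 0, no net growth; -100 to 0, cell death (-40 = 40% of starting cells died; -100 = all dead).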 Unmarked numbers belong to inactive results. Activity calls are given as the source filed them. Rule for the calls: active = growth percent below 10; inactive = the rest.
Experiments:
Experiment in all cases: NCI-60 one-dose screen, 48 h (100 = growth as untreated, 0 = no growth, -100 = all killed)
Settings in all cases: 10 µM unless noted
[1] = system: NCI-H23 lung
[2] = system: NCI-H226 lung
[3] = system: NCI-H322M lung
[4] = system: HOP-62 NSCLC
[5] = system: NCI-H460 lung
[6] = system: HOP-92 NSCLC
[7] = system: NCI-H522 lung
[8] = system: A549/ATCC NSCLC
[9] = system: 786-0 renal
[10] = system: DU-145 prostate
[11] = system: K-562 leukemia
[12] = system: MALME-3M melanoma
[13] = system: MDA-MB-231 breast
[14] = system: RXF 393 renal
[15] = system: SF-268 CNS
[16] = system: SF-295 CNS
[17] = system: SF-539 CNS
[18] = system: UACC-257 melanoma
[19] = system: M14 melanoma

Row | Structure (SMILES) | growth [1] | growth [2] | growth [3] | growth [4] | growth [5] | growth [6] | growth [7] | growth [8] | growth [9] | growth [10] | growth [11] | growth [12] | growth [13] | growth [14] | growth [15] | growth [16] | growth [17] | growth [18] | growth [19]
1 | O=C1Nc2ccccc2/C1=N/N=C/c1ccsc1 | 95.2% | 106% | 100% | 110% | 105% | 109% | 93.8% | 107% | 108% | 111% | 89.9% | 103% | 92.5% | 111% | 101% | 108% | 103% | 104% | 105%
2 | O=c1ccn(C2OC(F)(CO)C(O)C2F)c(=O)[nH]1 (configuration not stated) | 100% | 102% | 113% | 82.7% | 107% | 98.1% | 75% | 104% | 96% | 110% | 112% | 110% | 114% | 141% | 100% | 98.3% | 100% | 95.1% | 95.3%
3 | O=C(/C=C/C12c3ccccc3C(c3ccccc31)C1C(=O)NC(=O)C12)c1ccc(Cl)cc1 (configuration not stated) | -2% (active) | -22.3% (active) | 2.94% (active) | 6.96% (active) | -43.7% (active) | -15.2% (active) | 11.4% | 15.4% | -9.5% (active) | 8.95% (active) | 8.8% (active) | -37.4% (active) | -24.4% (active) | -75.8% (active) | 29.9% | 4.52% (active) | -34.2% (active) | 25.3% | 8.03% (active)
4 | C=C1C(=O)O[C@H]2[C@H]1CC/C(COC(=O)/C=C/C(=O)NCc1ccc(Cn3c(=O)sn(-c4ccccc4)c3=O)cc1)=C\CC[C@@]1(C)O[C@@H]21 | 49.7% | 14.5% | 89.9% | 85.5% | 91.9% | -53.7% (active) | -80.1% (active) | 80.2% | -19.1% (active) | 8.63% (active) | -0.361% (active) | -57.8% (active) | -39.9% (active) | -86.6% (active) | -6.21% (active) | 100% | -39.1% (active) | -11.4% (active) | -36% (active)
5 | CS(=O)(=O)c1ccc(N/N=C/c2c(-c3ccc(S(C)(=O)=O)cc3)[nH]c3ccc(F)cc23)cc1 | 41.6% | 67.2% | 45% | 28.1% | 12.8% | 16.3% | 27.6% | 44.7% | 15.9% | 39.9% | 10.5% | 10.7% | 29.6% | -10.9% (active) | 39.3% | -52.8% (active) | -19.8% (active) | 14.1% | 32.9%
6 | COc1ccc(O)c(-c2cc(-c3ccccc3)c(C#N)c(=O)[nH]2)c1 | 84.1% | 88.5% | 96.4% | 85.5% | 92.5% | 61.5% | 65.6% | 84.1% | 85.4% | 102% | 68.9% | 112% | 89.9% | 104% | 103% | 95.2% | 98.1% | 85% | 94.9%
7 | COc1ccc2c(c1)/C(=C\c1sc(=S)[nH]c1O)C(C(=O)O)=N2 | 99.1% | 99.3% | 102% | 116% | 108% | 91.6% | 87.6% | 99.8% | 102% | 99.2% | 92.6% | 94.7% | 94.8% | 95.2% | 92.3% | 103% | 99.4% | 96.7% | 97%
8 | N=C(N)c1ccc(-c2ccc(-c3ccc(Cl)cc3Cl)o2)cc1 | 3.61% (active) | 93.7% | -53.9% (active) | -12.1% (active) | -65.7% (active) | 45.3% | 1.99% (active) | -46.5% (active) | -86% (active) | -17.9% (active) | -12.9% (active) | 17.4% | -69.7% (active) | 32.1% | 47.3% | -77.1% (active) | -61.7% (active) | 90.9% | 8.85% (active)
